This note sets out measurements from PubChem BioAssay (NCI).

Among the test systems are SK-MEL-2 melanoma; EKVX NSCLC; SN12C renal; TK-10 renal; ACHN renal; CAKI-1 renal; A498 renal; CCRF-CEM leukemia; MOLT-4 leukemia; SR leukemia; RPMI-8226 leukemia; OVCAR-8 ovarian; OVCAR-5 ovarian; OVCAR-4 ovarian; SK-OV-3 ovarian; IGROV1 ovarian; OVCAR-3 ovarian; HS 578T breast; NCI/ADR-RES ovarian.
Common to all, as to assay: NCI-60 one-dose screen, 48 h (100 = growth as untreated, 0 = no growth, -100 = all killed)
Common to all, as to details: 10 µM unless noted

Each structure is given as a SMILES string. Compounds without any hit were thinned out: in the full panel of roughly 83,000, 20% have a hit.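 The endpoint reported here, percent growth, reads 100 for growth as untreated, 0 for no net growth and -100 for all cells dead.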 A number with no mark means an inactive call. Active and inactive are the calls of the source. How the source made its calls: active means growth percent below 10; inactive means the rest.

`COc1ccc(-c2csc(NC(=O)CSc3nc(C)cc(=O)[nH]3)n2)cc1`: the growth in the assay on SK-MEL-2 melanoma is 103%; in the assay on EKVX NSCLC it was 96.1%; with SN12C renal, 98.2%; in the assay on TK-10 renal, 107%; in the assay on ACHN renal, 105%; in the assay on CAKI-1 renal, 109%. In addition, the growth was 103% in the assay on A498 renal; 106% in the assay on CCRF-CEM leukemia; 110% in the assay on MOLT-4 leukemia; 118% in the assay with SR leukemia; 96% in the assay with RPMI-8226 leukemia; 102% with OVCAR-8 ovarian. The growth in the assay on OVCAR-5 ovarian is 112%; with OVCAR-4 ovarian, 104%; in the assay with SK-OV-3 ovarian, 102%; in the assay on IGROV1 ovarian, 101%; in the assay on OVCAR-3 ovarian it was 103%; in the assay on HS 578T breast, 96.8%. Moreover, the growth with NCI/ADR-RES ovarian is 96.9%.
Regarding `O=C(OCC(O)(CO)C(=O)NC12CC3CC(CC(C3)C1)C2)c1ccc(Cl)cc1` (centres undefined), the growth was 86.3% in the assay with SK-MEL-2 melanoma; 103% with EKVX NSCLC; 100% with SN12C renal; 102% with ACHN renal; 99% with CAKI-1 renal; 102% with A498 renal. Also, the growth is 87.8% in the assay with CCRF-CEM leukemia; 83.8% in the assay on MOLT-4 leukemia; 86% in the assay on SR leukemia; 105% in the assay with RPMI-8226 leukemia; 92.2% with OVCAR-8 ovarian; 100% in the assay with OVCAR-5 ovarian. For the same compound, the growth in the assay with OVCAR-4 ovarian is 107%; in the assay on SK-OV-3 ovarian, 99.7%; in the assay with IGROV1 ovarian, 110%; in the assay with OVCAR-3 ovarian, 101%; in the assay on HS 578T breast, 88.5%; in the assay with NCI/ADR-RES ovarian, 98.6%.
Turning to `O=C(Nc1ncc(Cc2ccc(Cl)cc2)s1)C1=NCCCCN1`, the growth in the assay with SK-MEL-2 melanoma is 110%; in the assay with EKVX NSCLC it was 106%; in the assay with SN12C renal, 106%; with TK-10 renal, 108%; in the assay on ACHN renal it was 109%; in the assay on CAKI-1 renal it was 90.5%. The growth in the assay with A498 renal is 112%; with CCRF-CEM leukemia, 101%; in the assay on MOLT-4 leukemia it was 99.4%; in the assay with SR leukemia, 106%; with RPMI-8226 leukemia it was 97%; in the assay with OVCAR-8 ovarian, 106%. The growth is 105% in the assay with OVCAR-5 ovarian; 105% in the assay on OVCAR-4 ovarian; 106% in the assay on SK-OV-3 ovarian; 107% with IGROV1 ovarian; 110% in the assay with OVCAR-3 ovarian; 109% with HS 578T breast. Also, the growth in the assay with NCI/ADR-RES ovarian was 106%.
For the compound `NS(=O)(=O)Oc1cccc(-c2nc3sccn3c2-c2ccccc2)c1`, the growth in the assay with SK-MEL-2 melanoma is 55.6%; in the assay on EKVX NSCLC, 66.7%; in the assay on SN12C renal, 53%; in the assay on ACHN renal it was 75.1%; in the assay on CAKI-1 renal, 45.7%; with A498 renal it was 7.63% (active). Also, the growth is 40.2% in the assay on CCRF-CEM leukemia; 31.1% in the assay with MOLT-4 leukemia; 19.8% in the assay with SR leukemia; 44.1% in the assay with RPMI-8226 leukemia; 66.8% in the assay with OVCAR-8 ovarian; 95.2% with OVCAR-5 ovarian. For the same compound, the growth was 74.9% in the assay with OVCAR-4 ovarian; 76.7% in the assay with SK-OV-3 ovarian; 54.4% in the assay on IGROV1 ovarian; 39.1% with OVCAR-3 ovarian; 47% in the assay with HS 578T breast; 48.1% with NCI/ADR-RES ovarian.
For the compound `CC(CN)[C@@H]1CC[C@]2(CO)CC[C@]3(C)[C@H](CC[C@@H]4[C@@]5(C)CCC(NCCO)C(C)(C)[C@@H]5CC[C@]43C)[C@@H]12` (some centres undefined), the growth in the assay with SK-MEL-2 melanoma is 94.4%; in the assay with EKVX NSCLC, 73%; in the assay with SN12C renal, 80.1%; in the assay with ACHN renal it was 95%; in the assay on CAKI-1 renal, 59.9%; with A498 renal, 87.2%. Also, the growth in the assay with CCRF-CEM leukemia was 6.44% (active); with MOLT-4 leukemia, 18.3%; in the assay on SR leukemia, -21.5% (active); in the assay with RPMI-8226 leukemia it was 0.0868% (active); in the assay on OVCAR-8 ovarian it was 75.8%; with OVCAR-5 ovarian it was 84.2%. For the same compound, the growth in the assay on OVCAR-4 ovarian is 77.3%; with SK-OV-3 ovarian, 100%; in the assay with IGROV1 ovarian, 71.4%; in the assay with OVCAR-3 ovarian it was 53.1%; with HS 578T breast, 58.7%; in the assay on NCI/ADR-RES ovarian, 91.1%.
Turning to `N#C/C(Sc1nc2sc3c(c2c(=O)n1Cc1ccccc1)CCCC3)=C1/SC=C(c2ccc(Cl)cc2)N1c1ccccc1`, the growth is 106% with SK-MEL-2 melanoma; 106% in the assay on EKVX NSCLC; 98% in the assay on SN12C renal; 107% in the assay with TK-10 renal; 92.7% with ACHN renal; 91.4% in the assay with CAKI-1 renal. Besides, the growth in the assay with A498 renal is 120%; in the assay with CCRF-CEM leukemia, 0.897% (active); with MOLT-4 leukemia, 92.3%; in the assay on SR leukemia, 25.4%; with RPMI-8226 leukemia it was 68.3%; with OVCAR-8 ovarian, 61.6%. Besides, the growth with OVCAR-5 ovarian was 83.7%; in the assay on OVCAR-4 ovarian it was 93.5%; with SK-OV-3 ovarian, 88.6%; in the assay with IGROV1 ovarian, 38.2%; in the assay with OVCAR-3 ovarian, 112%; in the assay with HS 578T breast it was 75.2%. For the same compound, the growth in the assay with NCI/ADR-RES ovarian is 83.5%.
In the case of `CSc1nn2c(-c3cc4cc(Br)ccc4oc3=O)ccnc2c1C#N`, the growth was 104% in the assay on SK-MEL-2 melanoma; 92.2% in the assay on EKVX NSCLC; 102% in the assay with SN12C renal; 157% with TK-10 renal; 105% in the assay on ACHN renal; 92.9% with CAKI-1 renal. For the same compound, the growth with A498 renal was 104%; in the assay on CCRF-CEM leukemia, 101%; in the assay with MOLT-4 leukemia it was 104%; in the assay on SR leukemia it was 94.7%; in the assay on RPMI-8226 leukemia, 103%; in the assay with OVCAR-8 ovarian it was 104%. Further, the growth in the assay with OVCAR-5 ovarian is 112%; in the assay on OVCAR-4 ovarian, 101%; in the assay with SK-OV-3 ovarian it was 105%; in the assay with IGROV1 ovarian, 97.2%; in the assay with OVCAR-3 ovarian, 114%; with HS 578T breast it was 109%. In addition, the growth with NCI/ADR-RES ovarian is 110%.
Regarding `O=C(/C=C/C12c3ccccc3C(c3ccccc31)C1C(=O)NC(=O)C12)c1cccs1` (centres undefined), the growth with SK-MEL-2 melanoma is 38.5%; with EKVX NSCLC, 50.3%; in the assay with SN12C renal it was 36.4%; in the assay on TK-10 renal, 48.7%; in the assay with ACHN renal, 45.8%; in the assay with CAKI-1 renal, 52.2%. For the same compound, the growth in the assay on A498 renal was 46.9%; with CCRF-CEM leukemia, 0.0532% (active); in the assay on MOLT-4 leukemia, 10.5%; with SR leukemia it was 20.3%; in the assay with RPMI-8226 leukemia it was 1.76% (active); in the assay on OVCAR-8 ovarian, 18.4%. Also, the growth in the assay with OVCAR-5 ovarian is 48%; in the assay with OVCAR-4 ovarian, 60%; with SK-OV-3 ovarian it was 59.1%; in the assay on IGROV1 ovarian, 37%; in the assay on OVCAR-3 ovarian, -0.389% (active); in the assay on HS 578T breast, 36.2%. In addition, the growth with NCI/ADR-RES ovarian is 26.6%.
